Read-out in assay [1]: Matrix Metallopeptidase 1 (MMP1), MMP1 (gene 4312)
Put plainly: BSK_BE3C_MMP1: BioMAP Diversity Plus: BE3C Assay for Matrix Metallopeptidase 1 (MMP1) Biomarker Activity (AID 2283024). To be noted: primary human bronchial epithelial cells; actives raise or lower the signal. In a few lines:
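ELISA read-out of MMP1 in human lung bronchial epithelial primary cultures, 24 h post-dose; bidirectional curve fit vs DMSO baseline, gain or loss of signal scored.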

The nature of assay [2]: BSK_3C_Vis: BioMAP Diversity Plus: 3C Assay for Morphology Visualization (AID 2283025).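 Also: fitted both ways so gain or loss versus DMSO counts.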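 As to AC50: light microscopy image of cell morphology used as background control.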 The settings on record: primary human endothelial cells (HUVEC). A digest of the protocol:
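HUVEC, 3C system; light microscopy of morphology at 24 h post-dose. Bidirectional fit vs DMSO baseline. Secondary readout, background-control function.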

Read-out in assay [3]: Pselectin, SELP (gene 6403)
As to the kind of experiment: BSK_4H_Pselectin: BioMAP Diversity Plus: 4H Assay for Pselectin Biomarker Activity (AID 2283026). The settings on record: primary human endothelial cells (HUVEC); actives raise or lower the signal. A digest of the protocol:
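HUVEC, 24 h chemical exposure; P-selectin read by ELISA. Bidirectional curve fit vs DMSO baseline; gain or loss of signal scored.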

A short description of assay [4]: BSK_4H_SRB: Viability Assessment in the BioMAP Diversity Plus: 4H Assay (AID 2283027).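 Also: cells exposed to compound for 24 h before staining.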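 As to AC50: curves fitted both ways versus DMSO so AC50 may be loss or gain.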 To be noted: primary human endothelial cells (HUVEC). A digest of the protocol:
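Cytotoxicity readout: sulforhodamine B (0.1%) staining of total protein after 10% TCA fixation, measured at 560 nm in human umbilical vein endothelium at 24 h. DMSO set the baseline; fitting was bidirectional.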

Read-out in assay [5]: Thrombomodulin, THBD (gene 7056)
As to the kind of experiment: BSK_3C_Thrombomodulin: BioMAP Diversity Plus: 3C Assay for Thrombomodulin Biomarker Activity (AID 2283029). To be noted: primary human endothelial cells (HUVEC); actives raise or lower the signal. A digest of the protocol: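 HUVEC, 3C conditions; compound 24 h; thrombomodulin by ELISA; bidirectional curve fit vs DMSO baseline; parallel SRB total-protein staining for cytotoxicity.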

Read-out in assay [6]: Urokinase-type plasminogen activator receptor (uPAR), PLAUR (gene 5329)
As to the kind of experiment: BSK_4H_uPAR: BioMAP Diversity Plus: 4H Assay for Urokinase-type plasminogen activator receptor (uPAR) Biomarker Activity (AID 2283030). To be noted: primary human endothelial cells (HUVEC); actives raise or lower the signal. A digest of the protocol:
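Chemicals are dosed onto human vascular endothelial primary cells (umbilical vein). After 24 h, uPAR is read by ELISA. Gain or loss of signal is fitted relative to DMSO.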

Read-out in assay [7]: Vascular endothelial growth factor receptor 2 (Homo sapiens) (UniProt P35968)
Put plainly: BSK_4H_VEGFRII: BioMAP Diversity Plus: 4H Assay for Vascular endothelial growth factor receptor 2 (VEGFR2) Biomarker Activity (AID 2283031).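 As to AC50: cell-surface VEGFR2 protein level quantified by ELISA.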 To be noted: primary human endothelial cells (HUVEC); actives raise or lower the signal. In a few lines:
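VEGFRII levels on human vascular endothelial primary cells were determined by ELISA at 24 hours post-dosing, with gain- or loss-of-signal fitted against DMSO controls.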

Read-out in assay [8]: Human Leukocyte Antigen - DR isotype (HLADR), HLA-DRA (gene 3122)
As to the kind of experiment: BSK_BE3C_HLADR: BioMAP Diversity Plus: BE3C Assay for Human Leukocyte Antigen - DR isotype (HLADR) Biomarker Activity (AID 2283032). To be noted: primary human bronchial epithelial cells; actives raise or lower the signal. A digest of the protocol: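 Primary human bronchial epithelial cells (BE3C); 24 h chemical exposure; HLA-DR by ELISA; bidirectional curve fit vs DMSO baseline.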

Read-out in assay [9]: Vascular cell adhesion molecule 1 (VCAM1), VCAM1 (gene 7412)
Put plainly: BSK_4H_VCAM1: BioMAP Diversity Plus: 4H Assay for Vascular cell adhesion molecule 1 (VCAM1) Biomarker Activity (AID 2283033).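 As to outcome: cell-surface VCAM-1 protein measured by ELISA.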 The settings on record: primary human endothelial cells (HUVEC); actives raise or lower the signal. In a few lines:
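HUVEC, 24 h post-dose; VCAM-1 by ELISA. Bidirectional curve fit vs DMSO baseline. Parallel SRB total-protein stain (0.1% SRB after 10% TCA fixation, 560 nm) for cytotoxicity.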

Read-out in assay [10]: Interferon-gamma inducible Protein 10 (IP10), CXCL10 (gene 3627)
As to the kind of experiment: BSK_BE3C_IP10: BioMAP Diversity Plus: BE3C Assay for Interferon-gamma inducible Protein 10 (IP10) Biomarker Activity (AID 2283034). The settings on record: primary human bronchial epithelial cells; actives raise or lower the signal. A digest of the protocol:
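ELISA readout of IP-10 in BE3C system: primary human bronchial epithelial cells, 24 h post-dosing; bidirectional curve fit vs DMSO baseline.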

Read-out in assay [11]: Monokine induced gamma interferon (MIG), CXCL9 (gene 4283)
As to the kind of experiment: BSK_BE3C_MIG: BioMAP Diversity Plus: BE3C Assay for Monokine induced gamma interferon (MIG) Biomarker Activity (AID 2283035).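 As to outcome: MIG protein measured by ELISA in BE3C cultures after 24 h of dosing.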 To be noted: primary human bronchial epithelial cells; actives raise or lower the signal. In a few lines: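 hu bronchial epithelial 1° cells, 24 h cpd; MIG by ELISA; bidirectional fit, DMSO = baseline.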

Read-out in assay [12]: Transforming growth factor beta 1 (TGFb1), TGFB1 (gene 7040)
As to the kind of experiment: BSK_BE3C_TGFb1: BioMAP Diversity Plus: BE3C Assay for Transforming growth factor beta 1 (TGFb1) Biomarker Activity (AID 2283036;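 as to outcome: TGF-b1 protein level measured by ELISA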). To be noted: primary human bronchial epithelial cells; actives raise or lower the signal. A digest of the protocol:
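Read-out: ELISA for TGF-b1 in primary human bronchial epithelial cultures, 24 h post-dose. Bidirectional curve fitting vs DMSO control; gain or loss of signal both scored.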

Read-out in assay [13]: Plasminogen activator inhibitor-1 (PAI1), SERPINE1 (gene 5054)
Put plainly: BSK_BE3C_PAI1: BioMAP Diversity Plus: BE3C Assay for Plasminogen activator inhibitor-1 (PAI1) Biomarker Activity (AID 2283037). The settings on record: primary human bronchial epithelial cells; actives raise or lower the signal. In a few lines: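 ELISA read-out of PAI-1 from human bronchial epithelial primary cells, 24 h post-dosing; bidirectional curve fit vs DMSO baseline, gain or loss of signal scored.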

Read-out in assay [14]: urokinase plasminogen activator (uPA), PLAU (gene 5328)
As to the kind of experiment: BSK_BE3C_uPA: BioMAP Diversity Plus: BE3C Assay for urokinase plasminogen activator (uPA) Biomarker Activity (AID 2283038).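 As to outcome: uPA protein level quantified by ELISA in cell cultures; uPA read one day after compound addition.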 The settings on record: primary human bronchial epithelial cells; actives raise or lower the signal. A digest of the protocol: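 Measured by ELISA: uPA from human primary bronchial epithelial cells 24 h after chemical treatment. Values derive from bidirectional curve fitting with DMSO serving as negative control. Total protein by SRB staining in parallel wells flagged overt cytotoxicity.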

Read-out in assay [15]: Urokinase-type plasminogen activator receptor (uPAR), PLAUR (gene 5329)
Put plainly: BSK_BE3C_uPAR: BioMAP Diversity Plus: BE3C Assay for Urokinase-type plasminogen activator receptor (uPAR) Biomarker Activity (AID 2283039).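 As to outcome: uPAR protein level measured by ELISA on the cells; cells exposed to compound for one day before measurement.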 The settings on record: primary human bronchial epithelial cells; actives raise or lower the signal. In a few lines: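 ELISA readout of uPAR on human lung primary bronchial epithelial cells, 24 h post-dosing. Bidirectional curve fit relative to DMSO vehicle baseline; gain or loss of signal both scored.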

Read-out in assay [16]: Interleukin-6 (IL6), IL6 (gene 3569)
Put plainly: BSK_CASM3C_IL6: BioMAP Diversity Plus: CASM3C Assay for Interleukin-6 (IL6) Biomarker Activity for (AID 2283040). The settings on record: primary human coronary artery smooth muscle cells; actives raise or lower the signal.

Read-out in assay [17]: Interleukin-8 (IL8), CXCL8 (gene 3576)
Put plainly: BSK_CASM3C_IL8: BioMAP Diversity Plus: CASM3C Assay for Interleukin-8 (IL8) Biomarker Activity (AID 2283042).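 Also: IL-8 protein level quantified by ELISA.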 To be noted: primary human coronary artery smooth muscle cells; actives raise or lower the signal.

Read-out in assay [18]: Human Leukocyte Antigen - DR isotype (HLADR), HLA-DRA (gene 3122)
As to the kind of experiment: BSK_CASM3C_HLADR: BioMAP Diversity Plus: CASM3C Assay for Human Leukocyte Antigen - DR isotype (HLADR) Biomarker Activity (AID 2283043).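 Also: cell-surface HLA-DR protein level quantified by ELISA.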 To be noted: primary human coronary artery smooth muscle cells; actives raise or lower the signal.

Read-out in assay [19]: Tissue plasminogen activator (tPA), PLAT (gene 5327)
As to the kind of experiment: BSK_BE3C_tPA: BioMAP Diversity Plus: BE3C Assay for Tissue plasminogen activator (tPA) Biomarker Activity (AID 2283041).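 As to outcome: tPA level quantified by ELISA one day after compound addition.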 To be noted: primary human bronchial epithelial cells; actives raise or lower the signal. A digest of the protocol:
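ELISA read-out of tPA on human primary bronchial epithelial cells, 24 h post-dosing; bidirectional fit vs DMSO negative control/baseline.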

Experimental findings from PubChem BioAssay (EPA / NIEHS) are described below.

Active and inactive are the calls of the source. The calls were made as follows: active = hit-call score of the fitted dose curve at least 0.9, where 1 is the maximum; inactive = score below 0.9.

`Nc1ncc([N+](=O)[O-])s1`: the result in assay [1], in assay [2], in assay [3], in [4], in assay [5] and in assay [6] was inactive. For the same compound, the result in assay [7], in [8], in assay [9], in assay [10], in [11] and in [12] was inactive. Moreover, the outcome in assay [13], in assay [14], in assay [15], in [16], in [17] and in assay [18] was inactive.

With `CC(C)(c1ccccc1)c1ccc(O)c(C(C)(C)c2ccccc2)c1`, the AC50 was 32.3 µM (active) in assay [1]; 5.31 µM (active) in assay [2]; 6.57 µM (active) in assay [3]; 8.09 µM (active) in assay [4]; 7.22 µM (active) in [7]; 13.6 µM (active) in assay [8]. For the same compound, the AC50 was 8.48 µM (active) in assay [9]; 12 µM (active) in assay [10]; 22.7 µM (active) in assay [11]; 16.8 µM (active) in assay [12]; 14.3 µM (active) in [13]; 16.2 µM (active) in assay [14]. The AC50 is 29.3 µM (active) in assay [15], 26.4 µM (active) in assay [16], 28.5 µM (active) in [17] and 25.8 µM (active) in assay [18]. Moreover, in [5], the outcome was inactive.

Take `O=Cc1cccc(Oc2ccccc2)c1`: the result in [1], in assay [2], in [3], in [4], in [5] and in [7] was inactive. Besides, the result in [8], in assay [9], in assay [10], in assay [11], in [12] and in assay [13] was inactive. The result in [14], in assay [15], in assay [16], in assay [17] and in assay [18] was inactive.

For `ClCC(Cl)CCl`, the result in assay [1], in assay [2], in assay [3], in assay [4], in [5] and in [7] was inactive. The result in assay [8], in assay [9], in assay [10], in assay [11], in assay [12] and in assay [13] was inactive. The outcome in [14], in assay [15], in [16], in assay [19], in [17] and in assay [18] was inactive.

`O=C(OC1CCCCC1)c1ccccc1C(=O)OC1CCCCC1`: the AC50 was 4.58 µM (active) in [1]; 5.63 µM (active) in [2]; 9.57 µM (active) in [3]; 13 µM (active) in assay [4]; 13 µM (active) in assay [6]; 9.97 µM (active) in [7]. Besides, the AC50 in assay [8] was 13 µM (active); in [9], 20.9 µM (active); in assay [10], 20.9 µM (active); in assay [19] it was 8.39 µM (active). The outcome in assay [5], in [11], in assay [12], in assay [13], in assay [14] and in [15] was inactive. Further, the outcome in assay [16], in assay [17] and in assay [18] was inactive.
